RTF Ca sens inh – cardiac RTF calcium desensitization; AID 493244; P19429+P45379; IANBD-labeled cardiac RTF, Ca2+ fluorescence; actives 0.12% (n = 340,000); inhibition, % at 7.15 µM;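 active = inhibition above the mean inhibition of all tested compounds plus 3 SD, cut at about 17% in these data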;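 note: assay run at fixed EC70 calcium of 1.6 mM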
LANA-H2A inh – blocks KSHV LANA binding to histone H2A/H2B. Q9QR71. cell-free LANA-H2A/H2B peptide, fluorescence polarization. inhibition, % (no concentration beside the values). actives 0.6% (n = 320,000); in the data active = inhibition mostly above about 10%, no sharp cut-off; inactive = mostly below about 6.7%
cardiac RTF act – increases calcium sensitivity of human cardiac regulated thin filaments | AID 493008 | actives 0.24% (n = 340,000) | activation, % at 7.2 µM | IANBD-labeled TnC RTF fluorescence at EC20 calcium; 0% EC20 calcium, 100% full calcium;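 active = activation above the mean over all tested compounds plus 3 SD, cut at about 30% in these data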;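 note: rise in fluorescence read as greater calcium sensitivity of cardiac thin filaments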
C-LANA FP – KSHV C-LANA DNA binding inhibition | MBP-C-LANA/FAM-LBS DNA binding, fluorescence polarization | inhibition, % at 9 µM | actives 0.078% (n = 340,000);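 active = highest replicate inhibition at or above 60% at 9 µM, even if other replicates fall short; inactive = all replicates below 60% inhibition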
E coli Lon inh – inhibitors of E. coli Lon protease; P0A9M0; purified E. coli Lon protease, fluorescence polarization; inhibition, % at 7.94 µM; actives 0.42% (n = 360,000); in the data active = inhibition above about 13%, passing the limit was not always enough
Keap1 Nrf2 FP – disrupts human Keap1 binding to Nrf2 peptide; Q14145; Keap1 Kelch-Nrf2 peptide fluorescence polarization, 1536-well; inhibition, % at 9.4 µM; actives 0.15% (n = 340,000); AID 504523; in the data active = inhibition above about 12%;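 note: human Keap1 Kelch domain with fluorescein labeled Nrf2 9mer peptide probe; higher means more block of Keap1 binding to Nrf2 peptide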
E coli Lon conf – confirmation of E. coli Lon protease inhibitors; shares compounds with E coli Lon inh; actives 31% (n = 1,400); inhibition, % at 7.94 µM; purified E. coli Lon, fluorescence polarization; in the data active = inhibition above about 16%
Large screens that a line does not name were inactive (follow-up assays come after a bar, where shown); ! = not active in a repeat. In the library only some 1.3% were active in any assay of this set; here they are far more common.

CCCCn1c(NC(C)=O)c(C#N)c2nc3ccccc3nc21	E coli Lon inh 22.7 | E coli Lon conf inactive
CCOc1c2ccccc2nn1CCO	E coli Lon inh 28.7 | E coli Lon conf inactive
COc1ccccc1CC(=O)NNS(=O)(=O)c1ccc([N+](=O)[O-])cc1	none
CCN(CC)C(=O)CSc1nnc2nnc3cc(Cl)ccc3n12	E coli Lon inh 54 | E coli Lon conf 42
O=C(Cn1nc(-c2ccc(Cl)cc2)c2ccccc2c1=O)Nc1cccnc1	E coli Lon inh 18 | E coli Lon conf inactive
Cc1cc(Br)cc(Cl)c1OCC(=O)N1CCN(C(=O)c2ccco2)CC1	none
O=C(CNC(c1ccccc1)c1ccccc1)NCc1ccccc1Cl	none
CC(C)(C)OC(=O)NC(Cc1ccccc1)C(=O)N1CCC(C(=O)NCC(=O)Nc2ccc(F)cc2)CC1 (stereo unspecified)	E coli Lon inh 21.7 | E coli Lon conf 43.2
Cc1[nH]c2ccc3ncccc3c2c1C	none
COc1ccc(CN2CCC(n3nccc3NC(=O)C3CC3)CC2)cc1O	none
CCCCN1C(=O)c2cccc3cc(O)cc(c23)C1=O	E coli Lon inh 33 | E coli Lon conf inactive
COc1ccc(C(=N/O)/C(=N/O)c2ccc(OC)cc2)cc1	none
CCN1CCN(Cc2ccc(NC(=O)c3ccc(C)c(NC(=O)c4cccc5[nH]ccc45)c3)cc2C(F)(F)F)CC1	E coli Lon inh 13! | E coli Lon conf inactive
COC(=O)c1cc2c(C)c(C)c3ccccn3c-2c1C(=O)OC	E coli Lon inh 22 | E coli Lon conf 60
CC(C)(C)c1cc[n+](-c2[nH]c(=O)sc2/C=N/NC(=O)c2ccccc2[O-])cc1	E coli Lon inh 43.3 | E coli Lon conf 35.8
O=C(NC12CC3CC(CC(C3)C1)C2)c1cnccn1	E coli Lon inh 15 | E coli Lon conf inactive
CC(C)Nc1ncnc2c1ncn2[C@H]1CN(Cc2ccc(Cl)cc2)C[C@@H](CO)O1	none (no result: RTF Ca sens inh, LANA-H2A inh, cardiac RTF act, C-LANA FP, Keap1 Nrf2 FP)
COc1ccc(-c2ccc(C(=O)N3CCOCC3)c3occc23)c(C)c1	E coli Lon inh 23 (no result: RTF Ca sens inh, LANA-H2A inh, cardiac RTF act, C-LANA FP, Keap1 Nrf2 FP) | E coli Lon conf inactive
COc1cccc(CN(C)C(=O)c2cc(-c3ccc(OC)c(OC)c3)nc3ccccc23)c1	E coli Lon inh 20 | E coli Lon conf inactive
CC1(OC(=O)c2ccco2)C(=O)C=C2C=C(C3CC3)OC=C2C1=O (stereo unspecified)	E coli Lon inh 25 | E coli Lon conf inactive
O=C(c1ccc(Br)cc1)N(Cc1ccco1)C1CCS(=O)(=O)C1 (stereo unspecified)	none
COc1ccc(NC(=S)N=Nc2c(O)[nH]c3ccccc23)cc1	none
COc1ccc(/C=C\C(=O)NCc2ccc3c(c2)cc(C)n3C)cc1OC	E coli Lon inh 25.2 | E coli Lon conf inactive
COc1ccc(N2CCN(c3cc(C(=O)Nc4cc(OC)c(OC)c(OC)c4)ncn3)CC2)cc1OC	E coli Lon inh 11.8 (no result: RTF Ca sens inh, LANA-H2A inh, cardiac RTF act, C-LANA FP, Keap1 Nrf2 FP) | E coli Lon conf inactive
CC(C)n1c(S(=O)(=O)O)nc2ccccc21	E coli Lon inh 14 | E coli Lon conf inactive
CSc1nc2ccc(NC(=O)NC(=O)c3c(F)cccc3F)cc2s1	none
O=C(Nc1ccc(C(=O)N2CCN(c3ccc(Cl)cc3)CC2)cc1)C1=CSCCO1	E coli Lon inh 25 | E coli Lon conf inactive
CN(C)Cc1cc(O)c(CN(C)C)cc1O	E coli Lon inh 32 | E coli Lon conf inactive
Cc1c2ccccc2nc2c(F)c(NC(C)C)c(F)c(F)c12	E coli Lon inh 107 | E coli Lon conf 194
COc1cc2cc(Oc3ccc4ccc(=O)oc4c3)c(=O)oc2cc1OC(=O)/C=C/c1ccccc1	none
COc1ccc(N2CCN(C(=O)CCNS(=O)(=O)c3ccccc3)CC2)cc1	none

Screens as filed in PubChem BioAssay.
